This passage reports inhibition results from ChEMBL document CHEMBL1961873, “Compounds: GSK PKIS; Assays: Nanosyn kinase panel” (2012).

Assay [1] addresses Sphingosine kinase 1 (Homo sapiens) (UniProt Q9NYA1). Conditions: at 1 µM.
For assay [2], the target named is T1, Sphingosine kinase 2 (Homo sapiens) (UniProt Q9NRA0).
T1 sequence (whole entry): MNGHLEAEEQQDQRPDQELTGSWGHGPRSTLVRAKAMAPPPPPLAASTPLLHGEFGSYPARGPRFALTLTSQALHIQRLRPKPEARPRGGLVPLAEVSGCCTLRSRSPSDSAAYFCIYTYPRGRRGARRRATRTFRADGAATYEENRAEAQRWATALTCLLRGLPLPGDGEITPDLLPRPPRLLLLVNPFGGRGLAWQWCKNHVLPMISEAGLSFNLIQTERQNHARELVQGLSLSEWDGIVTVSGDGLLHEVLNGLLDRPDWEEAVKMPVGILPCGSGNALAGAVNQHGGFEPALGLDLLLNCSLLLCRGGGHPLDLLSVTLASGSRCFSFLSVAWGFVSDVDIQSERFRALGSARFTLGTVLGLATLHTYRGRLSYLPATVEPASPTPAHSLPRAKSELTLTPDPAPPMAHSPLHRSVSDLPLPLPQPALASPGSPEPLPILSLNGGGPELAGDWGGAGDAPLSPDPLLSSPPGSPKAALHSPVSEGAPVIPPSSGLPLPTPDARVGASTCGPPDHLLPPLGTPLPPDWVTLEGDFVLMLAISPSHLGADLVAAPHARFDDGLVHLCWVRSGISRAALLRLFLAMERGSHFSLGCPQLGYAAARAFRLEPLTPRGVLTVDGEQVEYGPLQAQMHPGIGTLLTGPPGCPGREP
Conditions: at 0.1 µM.

Assay [3] deals with T1, Sphingosine kinase 2 (Homo sapiens). Particulars: at 1 µM.
For assay [4], the target named is Casein kinase II subunit alpha (Homo sapiens) (UniProt P68400). Particulars: at 0.1 µM.
Assay [5] shares this target. Conditions: at 1 µM.
In assay [6] the target is T2, Inhibitor of nuclear factor kappa-B kinase subunit alpha (Homo sapiens) (UniProt O15111).
T2 sequence (whole entry): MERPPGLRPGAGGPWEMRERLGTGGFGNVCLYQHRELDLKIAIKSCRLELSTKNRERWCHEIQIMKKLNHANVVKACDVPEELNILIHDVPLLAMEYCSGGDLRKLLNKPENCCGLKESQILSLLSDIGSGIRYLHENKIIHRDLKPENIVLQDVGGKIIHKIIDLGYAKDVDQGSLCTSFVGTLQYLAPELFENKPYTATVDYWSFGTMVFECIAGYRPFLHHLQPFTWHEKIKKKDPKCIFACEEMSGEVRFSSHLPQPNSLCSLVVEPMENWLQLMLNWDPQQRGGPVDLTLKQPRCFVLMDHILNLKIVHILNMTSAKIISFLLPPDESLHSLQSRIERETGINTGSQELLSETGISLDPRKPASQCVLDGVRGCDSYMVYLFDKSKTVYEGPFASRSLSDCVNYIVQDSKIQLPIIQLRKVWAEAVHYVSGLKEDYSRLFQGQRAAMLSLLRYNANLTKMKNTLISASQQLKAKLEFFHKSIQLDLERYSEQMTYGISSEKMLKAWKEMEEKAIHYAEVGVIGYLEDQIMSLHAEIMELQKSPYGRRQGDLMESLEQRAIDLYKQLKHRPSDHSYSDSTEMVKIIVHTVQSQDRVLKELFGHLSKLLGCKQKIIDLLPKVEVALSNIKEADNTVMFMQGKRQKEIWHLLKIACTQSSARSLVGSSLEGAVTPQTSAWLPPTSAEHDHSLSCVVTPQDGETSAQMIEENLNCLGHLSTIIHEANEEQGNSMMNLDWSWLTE
Conditions: at 0.1 µM.

For assay [7], the target named is T2, Inhibitor of nuclear factor kappa-B kinase subunit alpha (Homo sapiens). Conditions: at 1 µM.
For assay [8], the target named is T3, Inhibitor of nuclear factor kappa-B kinase subunit beta (Homo sapiens) (UniProt O14920).
T3 sequence (whole entry): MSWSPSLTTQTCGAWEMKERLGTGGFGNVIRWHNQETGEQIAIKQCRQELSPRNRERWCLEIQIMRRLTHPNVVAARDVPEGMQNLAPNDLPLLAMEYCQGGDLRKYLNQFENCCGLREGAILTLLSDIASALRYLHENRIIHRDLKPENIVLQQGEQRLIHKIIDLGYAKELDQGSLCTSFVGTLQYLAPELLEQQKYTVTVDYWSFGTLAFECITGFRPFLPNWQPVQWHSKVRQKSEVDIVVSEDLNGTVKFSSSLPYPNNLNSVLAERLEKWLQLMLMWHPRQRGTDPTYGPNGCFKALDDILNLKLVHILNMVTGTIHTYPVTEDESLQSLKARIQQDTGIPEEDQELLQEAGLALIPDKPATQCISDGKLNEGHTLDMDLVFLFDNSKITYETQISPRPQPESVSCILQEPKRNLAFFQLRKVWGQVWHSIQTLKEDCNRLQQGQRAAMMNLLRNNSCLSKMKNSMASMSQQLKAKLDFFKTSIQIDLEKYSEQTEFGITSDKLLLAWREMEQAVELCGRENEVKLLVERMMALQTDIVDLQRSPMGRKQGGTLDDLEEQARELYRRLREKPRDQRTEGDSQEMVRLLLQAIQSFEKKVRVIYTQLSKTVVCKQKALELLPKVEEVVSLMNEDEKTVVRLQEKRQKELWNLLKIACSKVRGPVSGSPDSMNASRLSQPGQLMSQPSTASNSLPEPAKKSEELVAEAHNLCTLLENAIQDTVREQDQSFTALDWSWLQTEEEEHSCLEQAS
Conditions: at 0.1 µM.

In assay [9] the target is T3, Inhibitor of nuclear factor kappa-B kinase subunit beta (Homo sapiens). Conditions: at 1 µM.
Assay [10] deals with T4, Inhibitor of nuclear factor kappa-B kinase subunit epsilon (Homo sapiens) (UniProt Q14164).
T4 sequence (whole entry): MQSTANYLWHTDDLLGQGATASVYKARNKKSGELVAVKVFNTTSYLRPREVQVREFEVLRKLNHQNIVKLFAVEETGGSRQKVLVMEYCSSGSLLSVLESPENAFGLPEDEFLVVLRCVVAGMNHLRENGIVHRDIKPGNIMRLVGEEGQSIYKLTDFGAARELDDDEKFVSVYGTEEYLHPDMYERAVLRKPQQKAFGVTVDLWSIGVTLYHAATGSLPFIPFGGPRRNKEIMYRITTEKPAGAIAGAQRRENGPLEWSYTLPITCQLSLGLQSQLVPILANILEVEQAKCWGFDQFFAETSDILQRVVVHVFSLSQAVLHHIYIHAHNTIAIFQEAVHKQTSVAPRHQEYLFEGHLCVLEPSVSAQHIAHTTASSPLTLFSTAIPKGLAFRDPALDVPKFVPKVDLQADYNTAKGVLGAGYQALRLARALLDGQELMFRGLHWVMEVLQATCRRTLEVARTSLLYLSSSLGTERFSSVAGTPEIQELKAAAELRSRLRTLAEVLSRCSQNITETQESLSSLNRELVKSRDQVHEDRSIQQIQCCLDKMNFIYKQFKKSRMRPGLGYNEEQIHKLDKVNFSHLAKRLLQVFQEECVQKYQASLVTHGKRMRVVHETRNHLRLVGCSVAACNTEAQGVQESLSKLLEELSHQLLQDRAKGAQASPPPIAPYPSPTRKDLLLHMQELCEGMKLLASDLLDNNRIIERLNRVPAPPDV
Particulars: at 0.1 µM.

The target of assay [11] is T4, Inhibitor of nuclear factor kappa-B kinase subunit epsilon (Homo sapiens). Particulars: at 1 µM.
Assay [12] has as its target T5, Serine/threonine-protein kinase Nek1 (Homo sapiens) (UniProt Q96PY6).
T5 sequence (whole entry): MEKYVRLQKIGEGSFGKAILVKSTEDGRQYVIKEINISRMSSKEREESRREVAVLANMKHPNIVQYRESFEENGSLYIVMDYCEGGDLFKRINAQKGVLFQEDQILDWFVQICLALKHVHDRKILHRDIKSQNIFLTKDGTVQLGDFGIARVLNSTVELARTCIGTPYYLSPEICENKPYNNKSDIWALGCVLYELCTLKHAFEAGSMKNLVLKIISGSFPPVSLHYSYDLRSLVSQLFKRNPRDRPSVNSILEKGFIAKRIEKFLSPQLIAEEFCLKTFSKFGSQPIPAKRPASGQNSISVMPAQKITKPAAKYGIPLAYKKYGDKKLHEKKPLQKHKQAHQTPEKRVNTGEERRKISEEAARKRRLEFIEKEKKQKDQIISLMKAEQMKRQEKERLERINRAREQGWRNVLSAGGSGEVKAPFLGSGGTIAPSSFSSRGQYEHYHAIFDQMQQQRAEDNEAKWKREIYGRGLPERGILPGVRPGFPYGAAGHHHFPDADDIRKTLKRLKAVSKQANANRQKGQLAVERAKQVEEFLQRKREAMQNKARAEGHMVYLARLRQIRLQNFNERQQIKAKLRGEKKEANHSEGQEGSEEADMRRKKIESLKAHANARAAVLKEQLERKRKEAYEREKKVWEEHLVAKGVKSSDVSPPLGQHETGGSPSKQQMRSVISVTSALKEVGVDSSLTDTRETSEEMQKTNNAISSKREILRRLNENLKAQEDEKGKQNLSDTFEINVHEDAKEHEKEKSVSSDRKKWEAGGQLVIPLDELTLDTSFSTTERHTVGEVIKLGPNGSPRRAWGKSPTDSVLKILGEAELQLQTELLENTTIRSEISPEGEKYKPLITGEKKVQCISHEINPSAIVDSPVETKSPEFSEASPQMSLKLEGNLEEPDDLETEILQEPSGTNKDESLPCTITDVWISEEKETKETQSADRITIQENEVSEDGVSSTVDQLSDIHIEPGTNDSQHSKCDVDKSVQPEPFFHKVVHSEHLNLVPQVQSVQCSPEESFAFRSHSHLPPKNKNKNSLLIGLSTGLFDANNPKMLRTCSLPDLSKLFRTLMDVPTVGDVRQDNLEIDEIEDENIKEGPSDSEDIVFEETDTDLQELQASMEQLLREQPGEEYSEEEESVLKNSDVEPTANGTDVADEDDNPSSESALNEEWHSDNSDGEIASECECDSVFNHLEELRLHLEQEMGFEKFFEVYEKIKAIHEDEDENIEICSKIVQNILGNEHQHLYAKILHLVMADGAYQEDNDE
Particulars: at 0.1 µM.

Assay [13] addresses T5, Serine/threonine-protein kinase Nek1 (Homo sapiens). Particulars: at 1 µM.
In assay [14] the target is T6, Serine/threonine-protein kinase Nek2 (Homo sapiens) (UniProt P51955).
T6 sequence (whole entry): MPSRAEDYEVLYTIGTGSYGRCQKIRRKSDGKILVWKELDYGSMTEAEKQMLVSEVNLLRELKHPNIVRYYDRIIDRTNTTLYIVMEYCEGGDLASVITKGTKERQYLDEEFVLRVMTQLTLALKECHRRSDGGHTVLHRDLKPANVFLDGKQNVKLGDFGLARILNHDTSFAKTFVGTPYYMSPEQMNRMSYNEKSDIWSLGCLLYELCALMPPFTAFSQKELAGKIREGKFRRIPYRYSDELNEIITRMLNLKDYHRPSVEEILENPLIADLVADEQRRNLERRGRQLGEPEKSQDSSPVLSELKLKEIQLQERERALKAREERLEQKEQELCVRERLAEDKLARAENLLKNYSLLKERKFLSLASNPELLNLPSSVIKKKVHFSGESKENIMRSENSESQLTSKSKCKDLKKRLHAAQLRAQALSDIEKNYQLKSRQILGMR
Conditions: at 0.1 µM.

Assay [15] has as its target T6, Serine/threonine-protein kinase Nek2 (Homo sapiens). Conditions: at 1 µM.
Assay [16] deals with Serine/threonine-protein kinase Nek6 (Homo sapiens) (UniProt Q9HC98). Conditions: at 0.1 µM.
Assay [17] has the same target. Conditions: at 1 µM.
Assay [18] has as its target Serine/threonine-protein kinase Nek7 (Homo sapiens) (UniProt Q8TDX7). Conditions: at 0.1 µM.
Assay [19] shares this target. Particulars: at 1 µM.
For assay [20], the target named is T7, Serine/threonine-protein kinase Nek9 (Homo sapiens) (UniProt Q8TD19).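 Further: reported value is the mean percent inhibition of NEK9.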
T7 sequence (whole entry): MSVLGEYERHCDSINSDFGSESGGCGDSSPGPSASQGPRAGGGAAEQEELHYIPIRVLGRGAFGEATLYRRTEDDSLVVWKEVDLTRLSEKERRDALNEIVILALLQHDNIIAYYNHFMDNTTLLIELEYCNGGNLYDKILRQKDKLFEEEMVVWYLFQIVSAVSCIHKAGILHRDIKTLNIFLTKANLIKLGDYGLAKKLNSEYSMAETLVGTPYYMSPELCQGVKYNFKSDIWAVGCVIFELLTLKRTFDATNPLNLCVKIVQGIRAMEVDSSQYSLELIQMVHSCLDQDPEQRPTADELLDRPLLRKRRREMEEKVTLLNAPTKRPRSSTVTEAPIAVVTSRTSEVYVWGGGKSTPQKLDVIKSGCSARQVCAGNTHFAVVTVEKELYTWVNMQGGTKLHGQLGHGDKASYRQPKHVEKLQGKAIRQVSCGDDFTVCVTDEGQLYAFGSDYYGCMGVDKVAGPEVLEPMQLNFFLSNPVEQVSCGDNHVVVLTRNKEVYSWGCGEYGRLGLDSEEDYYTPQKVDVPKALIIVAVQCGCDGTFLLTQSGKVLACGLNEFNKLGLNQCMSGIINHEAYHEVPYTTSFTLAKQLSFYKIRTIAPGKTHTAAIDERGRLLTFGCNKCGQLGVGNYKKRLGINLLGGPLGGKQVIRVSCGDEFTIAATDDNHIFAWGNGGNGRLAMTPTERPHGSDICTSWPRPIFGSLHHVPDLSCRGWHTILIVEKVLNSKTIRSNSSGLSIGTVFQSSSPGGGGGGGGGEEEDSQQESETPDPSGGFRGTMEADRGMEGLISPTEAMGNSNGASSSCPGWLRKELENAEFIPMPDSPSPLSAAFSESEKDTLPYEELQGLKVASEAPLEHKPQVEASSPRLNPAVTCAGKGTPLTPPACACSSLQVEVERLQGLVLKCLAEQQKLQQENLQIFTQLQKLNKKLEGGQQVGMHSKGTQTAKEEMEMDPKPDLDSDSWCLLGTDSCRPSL
Particulars: at 0.1 µM.

Sequence of Serine/threonine-protein kinase Nek6 (Homo sapiens) (Q9HC98 whole entry): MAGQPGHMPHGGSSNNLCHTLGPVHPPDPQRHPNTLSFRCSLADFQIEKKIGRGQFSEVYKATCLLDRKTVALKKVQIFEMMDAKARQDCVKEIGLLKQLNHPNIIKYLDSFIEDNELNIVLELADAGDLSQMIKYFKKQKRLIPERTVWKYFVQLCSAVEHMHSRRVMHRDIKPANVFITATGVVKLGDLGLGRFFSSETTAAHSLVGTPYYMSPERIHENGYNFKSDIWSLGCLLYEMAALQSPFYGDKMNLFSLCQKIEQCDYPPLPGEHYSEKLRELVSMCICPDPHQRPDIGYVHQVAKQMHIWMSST
Sequence of Serine/threonine-protein kinase Nek7 (Homo sapiens) (Q8TDX7 whole entry, looked up): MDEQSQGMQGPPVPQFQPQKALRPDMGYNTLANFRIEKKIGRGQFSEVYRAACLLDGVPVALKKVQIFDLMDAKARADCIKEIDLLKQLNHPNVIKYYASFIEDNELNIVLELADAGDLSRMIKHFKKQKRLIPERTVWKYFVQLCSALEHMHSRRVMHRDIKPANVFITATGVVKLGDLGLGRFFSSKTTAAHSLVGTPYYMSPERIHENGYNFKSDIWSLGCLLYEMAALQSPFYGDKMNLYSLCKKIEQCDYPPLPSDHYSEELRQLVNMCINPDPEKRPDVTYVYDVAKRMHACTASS
Sequence of Casein kinase II subunit alpha (Homo sapiens) (P68400 whole entry, looked up): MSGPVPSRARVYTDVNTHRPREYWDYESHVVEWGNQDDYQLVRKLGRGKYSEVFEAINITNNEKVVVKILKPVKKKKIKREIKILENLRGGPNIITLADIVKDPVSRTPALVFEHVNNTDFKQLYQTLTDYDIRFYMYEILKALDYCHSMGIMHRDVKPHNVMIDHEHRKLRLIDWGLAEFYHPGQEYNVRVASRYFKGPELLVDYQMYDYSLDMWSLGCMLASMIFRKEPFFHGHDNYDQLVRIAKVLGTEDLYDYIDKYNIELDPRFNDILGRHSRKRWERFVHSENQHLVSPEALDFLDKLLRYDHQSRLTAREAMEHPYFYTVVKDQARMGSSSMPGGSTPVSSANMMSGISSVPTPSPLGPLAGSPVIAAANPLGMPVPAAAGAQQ
Sequence of Sphingosine kinase 1 (Homo sapiens) (Q9NYA1 whole entry): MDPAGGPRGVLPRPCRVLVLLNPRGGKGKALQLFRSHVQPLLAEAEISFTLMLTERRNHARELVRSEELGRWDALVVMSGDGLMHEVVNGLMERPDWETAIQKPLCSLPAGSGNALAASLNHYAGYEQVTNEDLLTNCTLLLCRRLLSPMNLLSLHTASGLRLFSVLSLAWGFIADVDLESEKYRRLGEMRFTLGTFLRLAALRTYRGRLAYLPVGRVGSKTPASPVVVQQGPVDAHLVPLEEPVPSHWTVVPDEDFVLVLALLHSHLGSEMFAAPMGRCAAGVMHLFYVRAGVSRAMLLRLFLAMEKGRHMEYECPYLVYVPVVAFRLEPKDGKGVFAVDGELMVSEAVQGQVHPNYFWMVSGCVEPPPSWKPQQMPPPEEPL

In the case of `COc1cc(N2CCN(C(C)C)CC2)ccc1Nc1nc(Nc2cccc(F)c2C(=O)O)c2cc[nH]c2n1`, the inhibition (as a rule, the drop in the measured response relative to a control, in per cent) is -1.68% in assay [1]; -0.64% in assay [2]; -0.33% in assay [3]; 6.3% in assay [4]; 22.4% in assay [5]; 4.18% in assay [6]. In addition, the inhibition in assay [7] worked out at 3.93%; in [8], 6.66%; in [9], 8.91%; in assay [10], 5.22%; in assay [11], 7.25%; in assay [12] it was 2.08%. The inhibition in assay [13] is 5.01%; in assay [14], 5.22%; in assay [15], 3.86%; in assay [16], 2.61%; in assay [17], 5.14%; in [18], 3.58%. Further, the inhibition in [19] is 3.43%; in assay [20] it was 9.89%.
